# SARS PLpro yeast = SARS-CoV PLP inhibition in yeast. 0.19% of 330,000 active. AID 485353. Potency, µM (highest dose often 32.9 µM), without a hit: at the top dose activity, positive = growth rescue, hits mostly activators. S. cerevisiae expressing SARS-CoV PLpro, growth rescue; calls by dose curve; further: 0% is about no effect; nearly all actives have a fitted effect of over 55% in size
# Pf growth 48h = inhibits P. falciparum growth in the first generation, 48 h; P. falciparum luciferase growth in erythrocytes, 48 h; Potency, µM (highest dose often 28.7 µM), for the others: at the top dose activity change, negative = inhibition, actives largely listed as inhibitors; 5.9% of 310,000 active; AID 504832; further: on the % scale 0 is the no-effect control and ±100 the full control effect
#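 Parasite viability was followed by luminescence of a genomically integrated firefly luciferase. Cultures held 0.1% parasitemia at 2% hematocrit (final), incubated under 5% CO2 at 37 C.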
# AMA1-RON2 inh = AMA1-RON2 (P. falciparum) interaction inhibition; AlphaScreen AMA1-biotinylated RON2 peptide binding; 0.2% of 360,000 active; AID 720542; Potency, µM (highest dose often 58.2 µM), for the others: at the highest dose activity change, negative = inhibition, usual class: inhibitors;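 further: 0% = vehicle wells and -100% = peptide control; nearly all actives have a fitted effect of over 45% in size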
#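 AMA1 (3D7) with his tag at 25 nM final met compounds first, then biotinylated RON2 peptide at 25 nM; detection used donor plus acceptor beads, 10 µg/mL apiece, read by AlphaScreen after 30 min at room temperature.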
# Pf growth 96h = P. falciparum growth inhibition at 96 hour, primary screen for plastid delayed-death inhibitors | 6.9% of 320,000 active | P. falciparum luciferase reporter growth, 96 h | Potency, µM (top dose mostly 28.7 µM), inactives show top-dose activity change, negative = inhibition, hits mostly inhibitors; further: on the % scale 0 is the no-effect control and ±100 the full control effect
#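 P. falciparum expressing integrated firefly luciferase grown in erythrocytes (2% hematocrit, 0.05% parasitemia final) with compounds for 96 hours at 37 C, 5% CO2. Growth inhibition read as loss of luminescence after adding luciferase detection reagent.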
# Starred values were filed as active, the others as inactive; ? = inconclusive; . = no result shown; [ ] = remark or other dose. This is a sample that favours compounds with a hit; in the whole collection about 9.4% have one here. Unless noted, the call rests on the fitted dose curve; in most records, active means well fitted curve in the direction sought with a large enough effect; inconclusive means small, poorly fitted or top-dose-only effect, or another doubt; inactive means no such curve, though single readings can be large; an effect the other way counts as inactive or inconclusive. Potency means the concentration at half of the fitted maximal effect.
SMILES,SARS PLpro yeast,Pf growth 48h,AMA1-RON2 inh,Pf growth 96h
CCCCN1C(Nc2ccccc2)=NC[C@@H]1Cc1ccccc1,-1%,?,13%,36%
CN1c2ccccc2Oc2c(c(=O)n(C)c(=O)n2C)C1c1cccc([N+](=O)[O-])c1 (stereo not drawn),2%,-9%,3%,?
CC(=O)c1ccc(N2CCN(C(=O)c3ccc(S(=O)(=O)NCc4ccco4)cc3)CC2)cc1,20%,.,-3%,.
N#Cc1nn(-c2c(Cl)cc(C(F)(F)F)cc2Cl)c(N)c1S(=O)C(F)(F)F (stereo not drawn),.,1.9µM*,.,-23%
COc1cc([N+](=O)[O-])ccc1NC(=O)Cc1ccccc1,-2%,14%,-15%,27%
CC(C)(C)c1ccc(Cn2c(=N)n(CC(O)c3ccco3)c3ccccc32)cc1 (stereo not drawn),0%,2.3µM*,-11%,12µM*
CC(CNC(=O)CCS(=O)(=O)c1ccc2c(c1)oc(=O)n2C)c1ccccc1 (stereo not drawn),0%,?,0%,9.3µM*
Nc1cc(=O)[nH]c(SCc2cccc3ccccc23)n1,-2%,?,-1%,39%
C=C1C(=O)O[C@@H]2C[C@@H](C)[C@@H]3C=CC(=O)[C@@]3(C)[C@@H](OC(C)=O)[C@H]12,1%,2.1µM*,2%,2.9µM*
CCOC(=O)C(Cc1ccccc1)NC(=O)CCc1nnc2ccc(N3CCOCC3)nn12 (stereo not drawn),29%,?,-7%,?
COc1ccccc1N1CCN(C(CNS(=O)(=O)c2cccs2)c2cccnc2)CC1 (stereo not drawn),1%,10µM*,-15%,?
O=C(O)/C=C/C(=O)Nc1ccc(S(=O)(=O)Nc2nccs2)cc1,7%,41%,-7%,1.7µM*
COC(=O)c1[nH]c2ccc(Cl)cc2c1NC(=O)CCN1CCN(C2CCCCC2)CC1,-5%,12µM*,1%,3.7µM*
O=C(CCNS(=O)(=O)c1ccc(Br)cc1)N1CCN(c2ccccc2O)CC1,-2%,10µM*,-11%,?
Cc1cc(S(=O)(=O)N2CCCCC2CCNC(=O)C(=O)NCc2cccnc2)ccc1F (stereo not drawn),-1%,?,-7%,13µM*
CS(=O)(=O)N1CCC(C(=O)Nc2cc(C(F)(F)F)ccc2Cl)CC1,-6%,-24%,-1%,.
COc1ccc(N(CC(=O)N2CCN(c3cc(C)ccc3C)CC2)S(=O)(=O)c2c(C)noc2C)cc1,-3%,9.3µM*,9%,13µM*
COC(=O)c1[nH]c2cccc(Cl)c2c1NC(=O)CN(C)C1CCCCC1,-12%,?,-4%,8.3µM*
CCCNC(=O)C1(CC2CC(c3ccccc3)=NO2)CCNCC1 (stereo not drawn),.,.,2%,.
CC(C)(C)OC(=O)N1CCC(c2c(C(=O)NCC3CCN(C4CCCC4)C3)cnn2-c2ccc(F)cc2)CC1 (stereo not drawn),-3%,2.6µM*,2%,-10%
Cc1ccc(Nc2nc(C(=O)N3CCC(C(=O)NCCN4CCOCC4)CC3)cs2)cc1,-2%,?,-1%,4.7µM*
CC1(C)CC(=O)C(C=NCCN2CCN(CC(=O)Nc3ccc(F)cc3)CC2)=C(O)C1,-1%,11%,0%,-13%
CC(C)COC(=O)n1c(=O)oc2cc(S(=O)(=O)N3CCCCC3)ccc21,4%,8.3µM*,4%,.
O=C1C(=Cc2ccco2)C(=O)c2ccccc21,-20%,3%,2%,17µM*
CC(C)(C)CN1C(N)=NC[C@@H]1Cc1ccc(O)cc1,1%,?,-15%,?
SMILES,SARS PLpro yeast,Pf growth 48h,AMA1-RON2 inh,Pf growth 96h
COC(=O)C1=C(C)NC(C)=C(C(=O)OCC2CCCO2)C1c1ccc(Cl)c([N+](=O)[O-])c1 (stereo not drawn),-11%,?,.,?
COc1ccccc1NC(=O)c1cccc(S(=O)(=O)N2CCN(c3ccccc3)CC2)c1,-2%,?,-4%,?
COc1cccc(N(C(=O)Cn2nnc(-c3cccs3)n2)C(C(=O)NC2CCCCC2)c2ccncc2)c1 (stereo not drawn),-9%,-14%,11%,?
C[C@@]12C(=O)N(c3cccc(Cl)c3)C(=O)N1[C@@H]1c3ccccc3OC[C@@H]1[C@H]2c1ccccc1,-1%,.,-2%,.
COC(=O)c1sccc1NC(=O)/C=C/c1c(Cl)cccc1Cl,1%,39%,9%,.
CCCCN1C(N)=NC[C@@H]1Cc1ccc(O)cc1,-3%,10µM*,2%,4.1µM*
Cc1ccc(-n2nnnc2SCC(=O)N2CCc3ccccc3C2)c(C)c1,-34%,?,-7%,13µM*
COC(=O)C1=C(c2ccc(OC(F)(F)F)cc2)C[C@@H]2CC[C@H]1N2C(=O)NCCc1ccccc1,1%,3.7µM*,17%,?
Cc1ccccc1Cn1c(=O)n(Cc2ccco2)c(=O)c2ccccc21,1%,-29%,1%,-27%
COc1ccc(CCNCc2ccc(F)cc2)cc1OC,1%,9%,2%,.
CCn1c(C)nc2cc(C(=O)N=Nc3c(O)[nH]c4c(C)cc(C)cc34)ccc21,17%,9.3µM*,.,6.6µM*
CN(C)C=Nc1ncc2c3ccccc3n(CCN(C)C)c2c1C#N,4%,?,-2%,-97%
CC(C)(C)OC(=O)NCCC(=O)N/N=C/c1ccc2ncccc2c1,-2%,-17%,-12%,-12%
Cc1cc(C)c(O)c(-c2cc(C(=O)NCc3ccccc3)[nH]n2)c1,4%,.,116%,?
O=C(COc1ccccc1)Nc1nc(-c2cccnc2)cs1,0%,?,2%,?
NC1=NC(c2cn[nH]c2-c2cccc(F)c2)n2c(nc3ccccc32)N1 (stereo not drawn),2%,?,12%,?
COc1ccc(-n2c(SCC(=O)Nc3nc(C)cs3)nnc2-c2ccoc2C)cc1,-25%,5.9µM*,-4%,3%
COc1ccc(N(CC(=O)N2CCN(c3cccc(C)c3C)CC2)S(=O)(=O)c2c(C)noc2C)cc1,-4%,8.3µM*,-2%,13µM*
COc1ccccc1N1CCN(C(=O)C2CCN(S(=O)(=O)c3ccc4c(c3)CC(C)N4C(=O)C3CC3)CC2)CC1 (stereo not drawn),4%,?,-11%,0%
O=C(CSc1nnc(CNC(=O)c2ccccc2)o1)c1ccccc1,-3%,3%,51%,41%
CC(=O)Nc1ccc(S(=O)(=O)Nc2cccc(-c3ccc4nncn4n3)c2)cc1,4%,-26%,-4%,2.1µM*
CCCN(CCO)Cc1ccc(F)c(Br)c1,-7%,10%,-5%,-5%
COc1ccc(S(=O)(=O)N(C)c2ccc(C(=O)Nc3ccccc3C(=O)N3CCOCC3)cc2)cc1OC,-4%,12µM*,14%,?
O=C(CN1CCc2ccccc2C1)Nc1ccccc1Cl,3%,-8%,10%,?
COc1cc2c(cc1OC)CN(C(=O)CCNS(=O)(=O)c1ccc(Br)cc1)CC2,5%,9.3µM*,9%,?
O=C(Nc1ccc(Cc2ccncc2)cc1)C1CCC(N2C(=O)C3C4C=CC(C4)C3C2=O)CC1 (stereo not drawn),-20%,.,15%,12µM*
CCC/C(O)=C1\C(=O)CCCC1=NC(C)C(=O)O (stereo not drawn),9%,?,5%,3.7µM*
NC(=O)Nc1ccc(Cl)cc1,-3%,90%,5%,35%
